# Experimental data: paper PMC7862700, “An all-to-all approach to the identification of sequence-specific readers for epigenetic DNA modifications on cytosine”
# How the values were obtained:
# Test in all cases: DAPPL (digital affinity profiling via proximity ligation, sequencing); 10 mM Tris-HCl pH 7.5, 50 mM NaCl, 1 mM DTT, 4% glycerol, room temperature, 30 min; GST-TFs on glutathione beads, 16-mer random dsDNA library, 0.1% formaldehyde crosslink after washing; high values mean tight binding
# FLI1 = molecular target: T1, FLI1 (Homo sapiens, UniProt Q01543 1-452); details: protein: recombinant; tags: N-terminal GST; dsDNA, one strand shown
# T1 sequence: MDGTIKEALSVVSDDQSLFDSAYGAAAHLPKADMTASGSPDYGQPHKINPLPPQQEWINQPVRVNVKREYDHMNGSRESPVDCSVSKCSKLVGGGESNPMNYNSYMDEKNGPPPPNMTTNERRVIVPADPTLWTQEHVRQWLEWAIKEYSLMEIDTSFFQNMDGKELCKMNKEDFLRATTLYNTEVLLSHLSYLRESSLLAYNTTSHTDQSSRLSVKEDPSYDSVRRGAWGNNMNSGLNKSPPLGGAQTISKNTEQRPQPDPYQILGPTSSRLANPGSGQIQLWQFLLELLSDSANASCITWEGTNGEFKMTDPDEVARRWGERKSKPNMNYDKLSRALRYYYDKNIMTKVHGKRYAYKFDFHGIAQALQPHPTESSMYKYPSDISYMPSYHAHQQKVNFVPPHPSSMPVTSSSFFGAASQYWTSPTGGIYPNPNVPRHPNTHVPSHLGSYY
# Procedure, shortened: (§1)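 A tag-only sample was pooled with DNA-barcoded human transcription factors that had been expressed in yeast as GST fusions and captured on glutathione beads. The pools were incubated for 30 min at room temperature with 200 nmole of a random double-stranded 16-mer DNA library in Tris/NaCl/DTT/glycerol buffer, then washed, crosslinked with 0.1% formaldehyde, proximity-ligated (BsaI/T4 ligase, 1 h, 37 °C), PCR-amplified and sequenced on an Illumina NextSeq500. Binding signal is each hexamer's read frequency for a factor divided by its frequency for the tag-only sample.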
# ELK1 = molecular target: T2, ELK1 (Homo sapiens, UniProt P19419 1-428); details: protein: recombinant; tags: N-terminal GST; dsDNA, one strand shown
# T2 sequence: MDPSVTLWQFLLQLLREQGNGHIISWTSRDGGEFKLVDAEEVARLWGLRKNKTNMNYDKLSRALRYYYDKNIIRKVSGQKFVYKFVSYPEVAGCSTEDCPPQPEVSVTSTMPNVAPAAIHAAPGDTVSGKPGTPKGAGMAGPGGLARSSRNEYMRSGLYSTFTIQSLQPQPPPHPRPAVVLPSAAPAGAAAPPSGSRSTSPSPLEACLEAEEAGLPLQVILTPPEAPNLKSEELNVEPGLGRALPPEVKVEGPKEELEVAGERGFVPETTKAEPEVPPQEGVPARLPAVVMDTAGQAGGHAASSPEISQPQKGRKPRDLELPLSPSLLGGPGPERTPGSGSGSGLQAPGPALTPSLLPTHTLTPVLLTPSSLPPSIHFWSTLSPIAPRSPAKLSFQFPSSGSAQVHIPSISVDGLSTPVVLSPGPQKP
# Procedure, shortened: as §1
# GABPA = molecular target: T3, GABPA (Homo sapiens, UniProt Q06546 1-454); details: protein: recombinant; tags: N-terminal GST; dsDNA, one strand shown
# T3 sequence: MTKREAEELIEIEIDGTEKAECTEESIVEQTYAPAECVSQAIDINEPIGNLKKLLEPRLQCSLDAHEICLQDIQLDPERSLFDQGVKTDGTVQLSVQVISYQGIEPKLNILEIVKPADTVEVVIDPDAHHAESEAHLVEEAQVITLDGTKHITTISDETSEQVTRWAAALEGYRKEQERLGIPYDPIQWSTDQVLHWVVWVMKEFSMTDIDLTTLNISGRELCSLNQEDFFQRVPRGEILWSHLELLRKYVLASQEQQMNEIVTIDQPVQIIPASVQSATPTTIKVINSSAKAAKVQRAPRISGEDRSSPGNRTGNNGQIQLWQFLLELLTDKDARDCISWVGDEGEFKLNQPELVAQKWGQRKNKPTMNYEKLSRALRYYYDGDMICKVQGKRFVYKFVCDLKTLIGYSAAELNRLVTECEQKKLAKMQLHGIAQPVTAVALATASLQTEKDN
# Procedure, shortened: as §1
# ERG = molecular target: T4, ERG (Homo sapiens, UniProt P11308 1-479); details: protein: recombinant; tags: N-terminal GST; dsDNA, one strand shown
# T4 sequence: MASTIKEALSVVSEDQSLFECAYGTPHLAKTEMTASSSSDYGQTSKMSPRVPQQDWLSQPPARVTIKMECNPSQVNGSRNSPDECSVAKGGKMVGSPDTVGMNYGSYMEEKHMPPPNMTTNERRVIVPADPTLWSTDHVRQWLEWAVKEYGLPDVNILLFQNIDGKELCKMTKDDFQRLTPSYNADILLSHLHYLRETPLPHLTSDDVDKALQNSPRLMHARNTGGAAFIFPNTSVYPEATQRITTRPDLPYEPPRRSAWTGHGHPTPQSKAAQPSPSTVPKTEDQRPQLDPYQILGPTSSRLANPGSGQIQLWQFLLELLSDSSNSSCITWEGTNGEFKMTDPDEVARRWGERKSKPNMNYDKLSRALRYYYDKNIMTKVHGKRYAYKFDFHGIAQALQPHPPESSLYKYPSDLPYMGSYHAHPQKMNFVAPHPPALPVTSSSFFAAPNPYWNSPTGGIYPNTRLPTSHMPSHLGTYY
# Procedure, shortened: as §1
# ELF1 = ELF1 (Homo sapiens, UniProt P32519 1-619); details: protein: recombinant; tags: N-terminal GST; dsDNA, one strand shown
# Procedure, shortened: as §1
# EHF = molecular target: T5, EHF (Homo sapiens, UniProt Q9NZC4 1-300); details: protein: recombinant; tags: N-terminal GST; dsDNA, one strand shown
# T5 sequence: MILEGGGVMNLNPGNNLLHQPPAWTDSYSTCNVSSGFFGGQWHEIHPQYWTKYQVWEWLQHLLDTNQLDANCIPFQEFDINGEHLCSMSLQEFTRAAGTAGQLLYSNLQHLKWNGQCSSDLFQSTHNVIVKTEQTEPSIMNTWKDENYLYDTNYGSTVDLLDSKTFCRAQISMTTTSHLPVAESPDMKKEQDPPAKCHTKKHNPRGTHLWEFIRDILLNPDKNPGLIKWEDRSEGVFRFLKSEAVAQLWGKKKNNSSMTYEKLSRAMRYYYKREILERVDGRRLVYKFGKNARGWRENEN
# Procedure, shortened: as §1
# SPI1 = SPI1 (Homo sapiens, UniProt P17947 1-270); details: protein: recombinant; tags: N-terminal GST; dsDNA, one strand shown
# Procedure, shortened: as §1
# SPIB = SPIB (Homo sapiens, UniProt Q01892 1-262); details: protein: recombinant; tags: N-terminal GST; dsDNA, one strand shown
# Procedure, shortened: as §1
# ELK3 = molecular target: T6, ELK3 (Homo sapiens, UniProt P41970 1-407); details: protein: recombinant; tags: N-terminal GST; dsDNA, one strand shown
# T6 sequence: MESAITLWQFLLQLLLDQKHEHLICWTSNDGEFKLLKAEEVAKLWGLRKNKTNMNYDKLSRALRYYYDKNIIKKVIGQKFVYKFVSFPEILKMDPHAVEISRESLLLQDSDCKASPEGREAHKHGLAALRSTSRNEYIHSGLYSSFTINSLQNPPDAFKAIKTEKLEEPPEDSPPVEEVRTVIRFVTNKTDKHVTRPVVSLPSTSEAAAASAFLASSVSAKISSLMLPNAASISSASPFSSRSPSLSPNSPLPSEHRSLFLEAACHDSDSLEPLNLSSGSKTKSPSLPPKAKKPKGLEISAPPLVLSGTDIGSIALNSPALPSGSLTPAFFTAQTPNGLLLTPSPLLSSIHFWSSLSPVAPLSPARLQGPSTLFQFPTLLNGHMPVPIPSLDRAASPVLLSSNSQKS
# Procedure, shortened: as §1
# FEV = molecular target: T7, FEV (Homo sapiens, UniProt Q99581 1-238); details: protein: recombinant; tags: N-terminal GST; dsDNA, one strand shown
# T7 sequence: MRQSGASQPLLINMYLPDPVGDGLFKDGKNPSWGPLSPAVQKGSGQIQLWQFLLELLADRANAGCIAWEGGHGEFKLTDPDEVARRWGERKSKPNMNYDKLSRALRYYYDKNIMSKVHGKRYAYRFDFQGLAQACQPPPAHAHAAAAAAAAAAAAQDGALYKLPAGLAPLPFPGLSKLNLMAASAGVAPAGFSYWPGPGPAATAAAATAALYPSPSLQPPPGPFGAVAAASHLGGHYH
# Procedure, shortened: as §1
# ETV5 = ETV5 (Homo sapiens, UniProt P41161 1-510); details: protein: recombinant; tags: N-terminal GST; dsDNA, one strand shown
# Procedure, shortened: as §1
# HSF1 = HSF1 (Homo sapiens, UniProt Q00613 1-529); details: protein: recombinant; tags: N-terminal GST; chain copies: 3; dsDNA, one strand shown
# Procedure, shortened: as §1
# SPIC = molecular target: T8, SPIC (Homo sapiens, UniProt Q8N5J4 1-248); details: protein: recombinant; tags: N-terminal GST; dsDNA, one strand shown
# T8 sequence: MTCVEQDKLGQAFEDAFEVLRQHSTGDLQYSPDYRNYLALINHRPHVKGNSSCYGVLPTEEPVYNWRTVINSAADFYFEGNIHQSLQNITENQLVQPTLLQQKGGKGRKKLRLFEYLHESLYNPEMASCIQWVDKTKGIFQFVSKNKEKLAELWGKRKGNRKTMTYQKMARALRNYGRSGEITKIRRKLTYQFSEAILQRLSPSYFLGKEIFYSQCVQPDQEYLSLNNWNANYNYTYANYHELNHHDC
# Procedure, shortened: as §1
# ELF4 = ELF4 (Homo sapiens, UniProt Q99607 1-663); details: protein: recombinant; tags: N-terminal GST; dsDNA, one strand shown
# Procedure, shortened: as §1
# ELK4 = molecular target: T9, ELK4 (Homo sapiens, UniProt P28324-2 1-405); details: protein: recombinant; tags: N-terminal GST; dsDNA, one strand shown
# T9 sequence: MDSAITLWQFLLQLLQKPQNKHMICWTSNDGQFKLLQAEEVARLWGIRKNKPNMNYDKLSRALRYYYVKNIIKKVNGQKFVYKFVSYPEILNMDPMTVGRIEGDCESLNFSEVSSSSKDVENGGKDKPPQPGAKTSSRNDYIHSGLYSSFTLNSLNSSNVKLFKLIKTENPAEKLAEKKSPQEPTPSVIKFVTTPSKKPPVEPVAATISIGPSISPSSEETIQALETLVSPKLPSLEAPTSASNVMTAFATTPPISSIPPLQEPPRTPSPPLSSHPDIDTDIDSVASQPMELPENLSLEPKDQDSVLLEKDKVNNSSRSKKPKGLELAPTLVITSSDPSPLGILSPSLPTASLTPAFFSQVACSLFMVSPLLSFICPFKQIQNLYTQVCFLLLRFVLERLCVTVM
# Procedure, shortened: as §1
# ETV2 = molecular target: T10, ETV2 (Homo sapiens, UniProt O00321 1-342); details: protein: recombinant; tags: N-terminal GST; dsDNA, one strand shown
# T10 sequence: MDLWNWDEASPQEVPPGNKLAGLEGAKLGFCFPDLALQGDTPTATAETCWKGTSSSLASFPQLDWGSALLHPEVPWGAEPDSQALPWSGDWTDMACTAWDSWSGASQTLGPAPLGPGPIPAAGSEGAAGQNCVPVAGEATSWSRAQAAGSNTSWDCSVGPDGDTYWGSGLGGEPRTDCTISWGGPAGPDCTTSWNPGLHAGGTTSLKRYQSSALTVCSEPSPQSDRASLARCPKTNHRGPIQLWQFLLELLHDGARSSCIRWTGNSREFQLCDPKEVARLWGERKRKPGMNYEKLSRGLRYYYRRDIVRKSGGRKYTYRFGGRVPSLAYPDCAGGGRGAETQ
# Procedure, shortened: as §1
# ELF3 = molecular target: T11, ELF3 (Homo sapiens, UniProt P78545 1-371); details: protein: recombinant; tags: N-terminal GST; dsDNA, one strand shown
# T11 sequence: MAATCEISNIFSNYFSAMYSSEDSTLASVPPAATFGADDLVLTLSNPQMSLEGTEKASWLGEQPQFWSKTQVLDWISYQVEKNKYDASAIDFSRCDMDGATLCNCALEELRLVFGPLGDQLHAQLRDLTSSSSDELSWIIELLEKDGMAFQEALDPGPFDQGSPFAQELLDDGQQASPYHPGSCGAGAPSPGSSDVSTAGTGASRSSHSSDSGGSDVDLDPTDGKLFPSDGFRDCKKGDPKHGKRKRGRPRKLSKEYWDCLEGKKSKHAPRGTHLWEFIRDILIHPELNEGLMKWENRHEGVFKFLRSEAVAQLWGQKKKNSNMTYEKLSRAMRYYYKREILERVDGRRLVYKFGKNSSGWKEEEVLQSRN
# Procedure, shortened: as §1
# CRX = CRX (Homo sapiens, UniProt O43186 1-299); details: protein: recombinant; tags: N-terminal GST; dsDNA, one strand shown
# Procedure, shortened: as §1
# ETV1 = ETV1 (Homo sapiens, UniProt P50549 1-477); details: protein: recombinant; tags: N-terminal GST; dsDNA, one strand shown
# Procedure, shortened: as §1
# Chain of SPIB (Q01892 whole entry): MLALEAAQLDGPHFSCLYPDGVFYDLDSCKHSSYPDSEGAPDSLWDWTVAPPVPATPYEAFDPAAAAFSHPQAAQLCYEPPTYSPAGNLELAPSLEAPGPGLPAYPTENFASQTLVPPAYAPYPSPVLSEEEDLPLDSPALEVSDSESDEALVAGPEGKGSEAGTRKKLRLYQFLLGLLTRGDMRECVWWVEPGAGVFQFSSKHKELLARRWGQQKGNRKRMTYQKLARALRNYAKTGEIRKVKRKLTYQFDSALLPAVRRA
# Chain of ELF1 (P32519 whole entry): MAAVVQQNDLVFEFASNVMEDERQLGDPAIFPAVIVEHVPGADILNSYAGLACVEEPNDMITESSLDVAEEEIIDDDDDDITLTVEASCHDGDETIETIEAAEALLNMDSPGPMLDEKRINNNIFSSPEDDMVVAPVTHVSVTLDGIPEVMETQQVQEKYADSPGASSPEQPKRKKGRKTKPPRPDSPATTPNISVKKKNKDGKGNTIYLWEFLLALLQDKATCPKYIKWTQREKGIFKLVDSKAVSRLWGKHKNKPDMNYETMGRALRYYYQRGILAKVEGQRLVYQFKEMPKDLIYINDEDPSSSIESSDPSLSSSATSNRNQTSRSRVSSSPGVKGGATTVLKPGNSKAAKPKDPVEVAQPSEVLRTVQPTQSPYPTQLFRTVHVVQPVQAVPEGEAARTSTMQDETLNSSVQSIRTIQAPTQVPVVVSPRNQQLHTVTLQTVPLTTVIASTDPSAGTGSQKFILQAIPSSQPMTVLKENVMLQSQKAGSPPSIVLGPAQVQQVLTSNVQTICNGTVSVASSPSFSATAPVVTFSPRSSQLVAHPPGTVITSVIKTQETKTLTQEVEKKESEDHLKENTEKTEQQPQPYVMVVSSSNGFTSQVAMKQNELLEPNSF
# Chain of ELF4 (Q99607 whole entry): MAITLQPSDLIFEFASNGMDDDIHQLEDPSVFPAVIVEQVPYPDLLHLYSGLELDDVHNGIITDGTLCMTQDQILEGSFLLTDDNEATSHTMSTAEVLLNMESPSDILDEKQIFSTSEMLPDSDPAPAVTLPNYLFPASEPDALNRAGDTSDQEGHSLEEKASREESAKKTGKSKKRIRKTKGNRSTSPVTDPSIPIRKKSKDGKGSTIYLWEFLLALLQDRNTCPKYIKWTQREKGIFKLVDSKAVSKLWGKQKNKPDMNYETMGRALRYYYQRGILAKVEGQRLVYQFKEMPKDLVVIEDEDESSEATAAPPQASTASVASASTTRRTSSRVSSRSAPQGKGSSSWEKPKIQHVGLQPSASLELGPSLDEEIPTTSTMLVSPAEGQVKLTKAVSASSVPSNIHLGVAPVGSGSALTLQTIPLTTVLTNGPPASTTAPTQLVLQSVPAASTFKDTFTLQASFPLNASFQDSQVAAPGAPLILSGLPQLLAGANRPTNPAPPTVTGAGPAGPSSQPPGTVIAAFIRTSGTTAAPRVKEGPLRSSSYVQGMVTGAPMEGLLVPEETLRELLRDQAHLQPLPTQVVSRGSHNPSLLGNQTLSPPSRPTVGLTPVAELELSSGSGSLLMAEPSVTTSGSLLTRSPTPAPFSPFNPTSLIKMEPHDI
# Chain of CRX (O43186 whole entry): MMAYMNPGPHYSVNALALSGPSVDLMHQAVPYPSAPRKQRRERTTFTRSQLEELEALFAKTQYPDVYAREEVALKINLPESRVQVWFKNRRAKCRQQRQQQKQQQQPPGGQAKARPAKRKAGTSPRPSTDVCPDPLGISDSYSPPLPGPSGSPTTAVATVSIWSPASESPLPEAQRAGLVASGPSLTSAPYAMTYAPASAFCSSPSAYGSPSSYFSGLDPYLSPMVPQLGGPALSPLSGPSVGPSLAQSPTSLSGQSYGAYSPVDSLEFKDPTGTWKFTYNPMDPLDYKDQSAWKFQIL
# Chain of HSF1 (Q00613 whole entry): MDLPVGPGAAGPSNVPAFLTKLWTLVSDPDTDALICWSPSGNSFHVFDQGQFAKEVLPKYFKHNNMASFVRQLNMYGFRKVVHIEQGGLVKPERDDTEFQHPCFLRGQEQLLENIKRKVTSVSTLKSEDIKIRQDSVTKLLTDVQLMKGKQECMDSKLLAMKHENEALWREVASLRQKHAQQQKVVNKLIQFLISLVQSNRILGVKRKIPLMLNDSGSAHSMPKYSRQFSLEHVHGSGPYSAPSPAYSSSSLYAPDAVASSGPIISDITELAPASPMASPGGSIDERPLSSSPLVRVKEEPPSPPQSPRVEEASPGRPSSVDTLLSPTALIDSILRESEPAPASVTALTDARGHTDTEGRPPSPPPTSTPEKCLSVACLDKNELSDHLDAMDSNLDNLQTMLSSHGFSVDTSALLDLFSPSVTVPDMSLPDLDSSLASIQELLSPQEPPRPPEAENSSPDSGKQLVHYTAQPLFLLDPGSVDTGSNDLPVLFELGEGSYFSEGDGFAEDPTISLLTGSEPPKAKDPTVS
# Chain of ETV5 (P41161 whole entry): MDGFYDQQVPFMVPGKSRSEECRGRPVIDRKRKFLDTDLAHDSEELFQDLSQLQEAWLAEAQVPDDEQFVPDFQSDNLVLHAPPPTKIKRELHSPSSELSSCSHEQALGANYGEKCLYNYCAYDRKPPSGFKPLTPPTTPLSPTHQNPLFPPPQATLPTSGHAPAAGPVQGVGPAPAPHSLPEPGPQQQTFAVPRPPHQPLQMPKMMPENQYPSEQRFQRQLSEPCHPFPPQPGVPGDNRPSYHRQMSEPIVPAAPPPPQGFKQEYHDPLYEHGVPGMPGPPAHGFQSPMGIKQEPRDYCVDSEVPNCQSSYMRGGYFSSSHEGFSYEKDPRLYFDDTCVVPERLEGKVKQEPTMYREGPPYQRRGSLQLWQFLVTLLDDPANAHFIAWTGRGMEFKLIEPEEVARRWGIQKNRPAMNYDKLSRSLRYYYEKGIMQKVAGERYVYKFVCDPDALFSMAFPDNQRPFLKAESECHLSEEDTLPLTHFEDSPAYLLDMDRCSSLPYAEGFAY
# Chain of ETV1 (P50549 whole entry): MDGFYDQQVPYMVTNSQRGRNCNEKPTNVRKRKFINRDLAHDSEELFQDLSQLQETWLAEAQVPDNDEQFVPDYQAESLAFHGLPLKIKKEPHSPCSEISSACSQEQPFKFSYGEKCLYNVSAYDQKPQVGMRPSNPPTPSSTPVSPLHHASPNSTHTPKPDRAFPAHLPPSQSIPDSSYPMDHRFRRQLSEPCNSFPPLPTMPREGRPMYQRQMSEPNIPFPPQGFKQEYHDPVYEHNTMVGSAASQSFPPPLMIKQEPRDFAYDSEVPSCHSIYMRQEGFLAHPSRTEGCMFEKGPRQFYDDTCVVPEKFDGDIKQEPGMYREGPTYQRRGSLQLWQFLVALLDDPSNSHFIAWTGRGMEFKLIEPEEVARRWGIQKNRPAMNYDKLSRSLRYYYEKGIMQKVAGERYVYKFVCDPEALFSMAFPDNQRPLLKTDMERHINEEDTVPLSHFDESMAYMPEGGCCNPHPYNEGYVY
sequence,measurement,setting,value
TTTGGT,binding signal,FLI1,"1.48 fold enrichment (6-mer frequency, TF over GST control)"
same,binding signal,ELK1,"1.29 fold enrichment (6-mer frequency, TF over GST control)"
same,binding signal,GABPA,"1.42 fold enrichment (6-mer frequency, TF over GST control)"
same,binding signal,ERG,"1.31 fold enrichment (6-mer frequency, TF over GST control)"
same,binding signal,ELF1,"1.32 fold enrichment (6-mer frequency, TF over GST control)"
same,binding signal,EHF,"1.36 fold enrichment (6-mer frequency, TF over GST control)"
same,binding signal,SPI1,"1.27 fold enrichment (6-mer frequency, TF over GST control)"
same,binding signal,SPIB,"1.3 fold enrichment (6-mer frequency, TF over GST control)"
same,binding signal,ELK3,"1.37 fold enrichment (6-mer frequency, TF over GST control)"
same,binding signal,FEV,"1.37 fold enrichment (6-mer frequency, TF over GST control)"
same,binding signal,ETV5,"1.29 fold enrichment (6-mer frequency, TF over GST control)"
same,binding signal,HSF1,"1.36 fold enrichment (6-mer frequency, TF over GST control)"
same,binding signal,SPIC,"1.37 fold enrichment (6-mer frequency, TF over GST control)"
same,binding signal,ELF4,"1.3 fold enrichment (6-mer frequency, TF over GST control)"
same,binding signal,ELK4,"1.44 fold enrichment (6-mer frequency, TF over GST control)"
same,binding signal,ETV2,"1.43 fold enrichment (6-mer frequency, TF over GST control)"
same,binding signal,ELF3,"1.17 fold enrichment (6-mer frequency, TF over GST control)"
same,binding signal,CRX,"1.51 fold enrichment (6-mer frequency, TF over GST control)"
same,binding signal,ETV1,"1.36 fold enrichment (6-mer frequency, TF over GST control)"
